Reference: PubChem BioAssay AID1053 (University of Pittsburgh Molecular Library Screening Center, 2008)
“And” between values parts separate entries of the source, which are not always exact repeats. Equal entries are not always repeated. The source made the active and inactive calls. The rule behind the calls is not given here.

biological target: Serine/threonine-protein kinase PLK1 (Homo sapiens) (UniProt P53350); test: Plk1 polo box domain binding inhibitors, SAR follow-up, biochemical, fluorescence polarization, purchased analogs (AID 1053); details: Plk1 PBD fluorescence polarization peptide binding; at 20 µM; hits give high values
Sequence (P53350 whole entry, looked up, the tested form may be a part): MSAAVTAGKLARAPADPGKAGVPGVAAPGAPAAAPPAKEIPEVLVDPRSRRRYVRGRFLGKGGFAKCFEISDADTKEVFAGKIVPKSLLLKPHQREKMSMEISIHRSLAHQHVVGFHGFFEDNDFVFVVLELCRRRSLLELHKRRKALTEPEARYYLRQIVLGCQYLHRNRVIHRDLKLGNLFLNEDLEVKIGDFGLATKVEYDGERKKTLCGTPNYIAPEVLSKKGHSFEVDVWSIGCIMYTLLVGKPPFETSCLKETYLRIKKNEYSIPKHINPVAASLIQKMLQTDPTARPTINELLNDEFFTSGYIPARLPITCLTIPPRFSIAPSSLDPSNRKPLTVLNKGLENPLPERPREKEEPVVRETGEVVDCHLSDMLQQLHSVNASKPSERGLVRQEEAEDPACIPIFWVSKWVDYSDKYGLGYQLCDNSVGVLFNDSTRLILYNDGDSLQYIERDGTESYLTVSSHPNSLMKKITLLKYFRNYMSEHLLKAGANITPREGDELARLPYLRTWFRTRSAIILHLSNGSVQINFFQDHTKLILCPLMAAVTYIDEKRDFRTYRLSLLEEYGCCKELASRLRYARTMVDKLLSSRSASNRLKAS

inhibition, inactive:
Cn1c(=O)[nH]c2nnc(-c3ccc([N+](=O)[O-])cc3)nc2c1=O -49.9%
Cc1ccccc1-c1nnc2[nH]c(=O)n(C)c(=O)c2n1 -8.49% and -8.27%
CCOC(=O)c1ccc(N=Cc2c(O)n(C)c(=O)n(C)c2=O)cc1 -54.3%
CCN(CC)CCOC(=O)c1ccc(N=Cc2c(O)n(Cc3ccccc3)c(=O)[nH]c2=O)cc1 -220%
CCOC(=O)c1ccc(NC(=O)C2CCC(C(C)(C)C)CC2)cc1 (configuration not stated) 8.43%
CCOC(=O)c1ccc(N=Cc2c(O)n(-c3cccc(OC)c3)c(=O)[nH]c2=O)cc1 -40.6%
CCn1nc(-c2ccc(C)cc2)nc2c(=O)n(C)c(=O)nc1-2 16.7%
CC(=O)N(CN1C(=O)c2ccc(Br)cc2C1=O)c1ccc(Cl)cc1 -43%
CC(=O)N(CN1C(=O)c2ccccc2C1=O)c1ccc(Cl)c(Cl)c1 -88.3%
COc1ccc(-c2nnc3[nH]c(=O)n(C)c(=O)c3n2)cc1 -45.9% and -39.6%
COC(=O)c1ccc(N(/N=C2\Sc3ccccc3C2=O)C(C)=O)cc1 -20.9%
CCOC(=O)c1ccc(NC(=O)C2Cc3ccccc3C(=O)O2)cc1 (configuration not stated) -59.4%
Cn1c(=O)[nH]c2nnc(-c3ccc(C(F)(F)F)cc3)nc2c1=O -39.5% and -40.5%
COc1ccc(-c2nnc3[nH]c(=O)n(C)c(=O)c3n2)cc1OC -22.8% and -20.3%
COc1ccc(N(CN2C(=O)c3cc(Cl)c(Cl)cc3C2=O)C(C)=O)cc1 -52.7%
CCn1nc(-c2ccc(C(=O)OC)cc2)nc2c(=O)n(C)c(=O)nc1-2 -9.29%
CCN(CC)CCOC(=O)c1ccc(N=Cc2c(O)n(-c3c(C)cc(C)cc3C)c(=O)[nH]c2=O)cc1 -134%
Cc1ccccc1-c1nc2c(=O)n(C)c(=O)nc-2n(C)n1 36.2% and 24.8%
CCCCCC(=O)N(CN1C(=O)c2ccccc2C1=O)c1cccc(C(=O)O)c1 -10.1%
CCCOC(=O)c1ccc(NC(=O)c2c(F)c(F)c(F)c(F)c2F)cc1 -41.6%
CC(=O)Oc1ccccc1N(/C=C1/Sc2ccccc2C1=O)C(C)=O -290%
CC(=O)N(/N=C1\Sc2ccccc2C1=O)c1ccccc1I -47.1%
CC(=O)N(/C=C1\Sc2ccccc2C1=O)c1ccc(C)c(C)c1 -217%
O=c1[nH]c2c(c(O)c1-c1ccccc1)c(=O)n(-c1ccccc1)c(=O)n2-c1ccccc1 -40.4%
CCOc1ccc(-c2nc3c(=O)n(C)c(=O)nc-3n(C)n2)cc1OC 34.4%
CC(=O)N(/N=C1\Sc2ccccc2C1=O)c1cccc(Br)c1 20.2%
Cn1c(=O)c2nc(-c3ccccc3)c(=O)[nH]c2n(C)c1=O -31.3%
Cn1c(=O)[nH]c2nnc(-c3ccc(Cl)cc3)nc2c1=O 28.8%
COc1ccccc1N(/C=C1\Sc2ccccc2C1=O)C(C)=O -288% and -274%
COc1ccc(N(/C=C2\Sc3ccccc3C2=O)C(C)=O)cc1 -312%
CCOC(=O)c1ccc(NC(=O)c2cncc(Br)c2)cc1 -31.4%
CC(=O)N(/C=C1\Sc2ccccc2C1=O)c1ccc(I)cc1 -16.1%
CC(=O)N(CN1C(=O)c2ccccc2C1=O)c1ccc(C)cc1 -31.4%
CCc1ccc(-c2nc3c(=O)n(C)c(=O)nc-3n(CC)n2)cc1 5.6% and 4.47%
CC(=O)N(CN1C(=O)c2ccccc2C1=O)c1ccc2ccccc2c1 -49.2%
CCn1nc(-c2ccc(C(F)(F)F)cc2)nc2c(=O)n(C)c(=O)nc1-2 10.8%
Cn1c(=O)c2nc(-c3ccccc3)c(=O)n(C)c2n(C)c1=O -37.8%
